Drawing on PubChem BioAssay (NCI), this text covers growth for 8 compounds.

This is part of a sample that, as a whole, favours compounds with a hit. Of some 83,000 tested, about 20% had one in any assay.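 Step 1: grow cells in 96-well plates. Step 2: add test compound at a single concentration. Step 3: incubate 48 h. Step 4: record percent growth.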 Unmarked numbers belong to inactive results. Calls of active or inactive are those of the source. The calls were made as follows: active = growth percent below 10; inactive = the rest.

Test systems include NCI-H23 lung; NCI-H226 lung; NCI-H322M lung; HOP-62 NSCLC; NCI-H460 lung; NCI-H522 lung; A549/ATCC NSCLC; 786-0 renal; COLO 205 colon; DU-145 prostate; MALME-3M melanoma; MDA-MB-231 breast; RXF 393 renal; SF-268 CNS; SF-295 CNS; UACC-257 melanoma; M14 melanoma; HCT-15 colon; SF-539 CNS; K-562 leukemia.
Holding throughout (test): NCI-60 one-dose screen, 48 h (100 = growth as untreated, 0 = no growth, -100 = all killed)
Holding throughout (details): 10 µM unless noted

In the case of `COC(=O)[C@]1(C(C)C)N[C@H](c2cn(-c3ccccc3)nc2-c2ccccc2)[C@@H]2C(=O)N(c3ccc(Cl)cc3)C(=O)[C@@H]21`, the growth with NCI-H23 lung is 92.9%; in the test on NCI-H226 lung it was 105%; in the test on NCI-H322M lung, 99.1%; in the test on HOP-62 NSCLC it was 95.7%; with NCI-H460 lung it was 105%; in the test with NCI-H522 lung, 81.4%. The growth in the test on A549/ATCC NSCLC was 101%; in the test on 786-0 renal, 81.9%; with COLO 205 colon, 106%; with DU-145 prostate it was 111%; in the test with MALME-3M melanoma it was 107%; in the test with MDA-MB-231 breast, 105%. Also, the growth in the test with RXF 393 renal is 113%; with SF-268 CNS, 90.8%; with SF-295 CNS, 106%; in the test on UACC-257 melanoma it was 107%; in the test on M14 melanoma, 87.6%; in the test on HCT-15 colon it was 96%.

`COc1ccc(-c2c(N)noc2-c2cc(OC)c3c(c2)OCCO3)cc1`: the growth with NCI-H23 lung was 1.48% (active); in the test with NCI-H226 lung, -17.1% (active); with NCI-H322M lung it was 53%; with HOP-62 NSCLC, 23%; in the test on NCI-H460 lung, 7.94% (active); in the test with NCI-H522 lung it was 0.361% (active). The growth in the test with A549/ATCC NSCLC is 21.3%; in the test on 786-0 renal, 13.1%; in the test with COLO 205 colon it was -75.8% (active); with DU-145 prostate, -17.2% (active); in the test with MALME-3M melanoma it was 81.2%; in the test on MDA-MB-231 breast, 27.5%. In addition, the growth in the test with RXF 393 renal is 39.2%; with SF-268 CNS, 26.8%; with SF-295 CNS, 12.8%; with SF-539 CNS it was 4.21% (active); in the test with UACC-257 melanoma, 72.6%; with M14 melanoma it was -16.2% (active). In addition, in the test with HCT-15 colon, the growth was 15.7%.

For `COc1ccc(/C=C/C(=O)Nc2cccnc2Nc2ccc(F)cc2)cc1`, the growth with NCI-H23 lung is 93.6%; with NCI-H226 lung, 85.5%; in the test on NCI-H322M lung, 101%; in the test with HOP-62 NSCLC it was 117%; in the test with NCI-H460 lung, 108%; with NCI-H522 lung it was 92.5%. The growth was 84.6% with A549/ATCC NSCLC; 95.6% in the test on 786-0 renal; 109% in the test with COLO 205 colon; 118% in the test with DU-145 prostate; 122% in the test on MALME-3M melanoma; 91.7% in the test with MDA-MB-231 breast. The growth in the test on RXF 393 renal is 102%; in the test with SF-268 CNS, 112%; in the test on SF-295 CNS, 87.9%; with SF-539 CNS it was 93.7%; in the test with UACC-257 melanoma, 97.9%; in the test with M14 melanoma it was 103%. In the test on HCT-15 colon, the growth is 102%.

Regarding `O=C1CCCN1C1CCN(Cc2cc3ccccc3[nH]c2=O)c2ccccc21` (stereo not drawn), the growth with NCI-H23 lung is 82.7%; in the test with NCI-H226 lung it was 78.3%; in the test on NCI-H322M lung it was 83.2%; in the test with HOP-62 NSCLC it was 79.5%; in the test on NCI-H460 lung it was 102%; with NCI-H522 lung, 63%. Further, the growth is 98.8% with A549/ATCC NSCLC; 85.2% with 786-0 renal; 106% with COLO 205 colon; 101% in the test on DU-145 prostate; 76.4% in the test on MALME-3M melanoma; 92.6% with MDA-MB-231 breast. For the same compound, the growth in the test with RXF 393 renal is 99.4%; in the test on SF-268 CNS it was 94.7%; in the test with SF-295 CNS, 72.3%; with SF-539 CNS, 97.2%; with UACC-257 melanoma, 114%; in the test with M14 melanoma, 86.1%. Moreover, the growth in the test with HCT-15 colon is 92.4%.

Turning to `COc1ccc(C(=O)/C=C/c2c(Cl)nc3c(c(C)nn3-c3ccccc3)c2-c2ccc(Br)cc2)cc1`, the growth with NCI-H23 lung was 105%; in the test on NCI-H226 lung, 97.3%; in the test with NCI-H322M lung, 109%; in the test with HOP-62 NSCLC it was 104%; in the test on NCI-H460 lung, 106%; in the test on NCI-H522 lung, 98.6%. In addition, the growth in the test on A549/ATCC NSCLC was 104%; with 786-0 renal, 91.5%; in the test on COLO 205 colon it was 111%; in the test on DU-145 prostate, 112%; in the test on MALME-3M melanoma, 102%; in the test on MDA-MB-231 breast, 105%. In addition, the growth with RXF 393 renal is 101%; in the test on SF-268 CNS, 103%; in the test on SF-295 CNS, 103%; in the test with UACC-257 melanoma it was 108%; with M14 melanoma it was 100%; in the test on HCT-15 colon, 102%.

Take `Cc1c(C(N)=O)sc2c1c(=O)n(Cc1ccccc1)c1nnc(SCC(=O)Nc3ccc(Cl)cc3)n21`: the growth with NCI-H23 lung was 57.7%; in the test with NCI-H226 lung, 9.97% (active); in the test on NCI-H322M lung, 28.9%; in the test with HOP-62 NSCLC, -6.06% (active); with NCI-H460 lung, -12.3% (active); in the test with NCI-H522 lung, 17.2%. For the same compound, the growth was 20.7% with A549/ATCC NSCLC; -41.2% (active) in the test on 786-0 renal; 50.7% in the test with COLO 205 colon; 39.5% in the test with DU-145 prostate; 15.8% in the test on MALME-3M melanoma; -6.85% (active) in the test with MDA-MB-231 breast. Further, the growth with RXF 393 renal is 38%; in the test on SF-268 CNS, 60.1%; with SF-295 CNS it was 49.4%; in the test on UACC-257 melanoma, 35.3%; in the test on M14 melanoma, 40.5%; in the test with HCT-15 colon it was 82.5%.

Regarding `COc1cc(C(=O)/C=C/c2cccnc2Nc2ccccc2)cc(OC)c1OC`, the growth in the test with NCI-H23 lung was -35.3% (active); in the test with NCI-H226 lung, -96.2% (active); with NCI-H322M lung, 7.04% (active); with HOP-62 NSCLC, -74.2% (active); with NCI-H460 lung, -40.4% (active); with NCI-H522 lung, -68.7% (active). Also, the growth is 2.67% (active) in the test on A549/ATCC NSCLC; -83.1% (active) in the test with 786-0 renal; -87.5% (active) with COLO 205 colon; -98.9% (active) in the test with DU-145 prostate; -71.5% (active) in the test on MALME-3M melanoma; -61.1% (active) in the test on MDA-MB-231 breast. Also, the growth in the test with RXF 393 renal was -97.4% (active); in the test with SF-268 CNS it was -81.1% (active); with SF-295 CNS it was 17.3%; in the test with SF-539 CNS it was -54.8% (active); in the test with UACC-257 melanoma, -88.2% (active); in the test with M14 melanoma, -70% (active). Moreover, the growth with HCT-15 colon is -33.7% (active).

In the case of `CC1(C)OC(=O)C(=Cc2ccccc2Br)C(=O)O1`, the growth in the test on NCI-H23 lung is 101%; in the test with NCI-H226 lung, 96.9%; in the test on NCI-H322M lung, 101%; with HOP-62 NSCLC it was 106%; in the test with NCI-H460 lung, 102%; in the test with NCI-H522 lung it was 88.8%. The growth in the test with A549/ATCC NSCLC was 103%; with 786-0 renal, 103%; in the test with COLO 205 colon, 109%; in the test with DU-145 prostate it was 116%; in the test on K-562 leukemia, 87.4%; in the test with MDA-MB-231 breast, 109%. For the same compound, the growth in the test on SF-268 CNS is 104%; in the test with SF-295 CNS it was 99.7%; in the test on SF-539 CNS it was 91.9%; in the test on UACC-257 melanoma it was 95.3%; in the test with M14 melanoma it was 88%; in the test with HCT-15 colon it was 88.6%.
